Measurements as given in PubChem BioAssay (NCI).
This is part of a sample that, as a whole, favours compounds with a hit. Of some 83,000 tested, about 20% had one in any assay.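 Step 1: grow cells in 96-well plates. Step 2: add test compound at a single concentration. Step 3: incubate 48 h. Step 4: record percent growth.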 Values without a mark were called inactive. Calls of active or inactive are those of the source. How the source made its calls: active means growth percent below 10; inactive means the rest.

Key:
Test in all cases: NCI-60 one-dose screen, 48 h (100 = growth as untreated, 0 = no growth, -100 = all killed)
Settings in all cases: 10 µM unless noted
BT-549 breast = tested on: BT-549 breast
MDA-MB-435 melanoma = tested on: MDA-MB-435 melanoma
SW-620 colon = tested on: SW-620 colon
MCF7 breast = tested on: MCF7 breast
HCT-116 colon = tested on: HCT-116 colon
HCC-2998 colon = tested on: HCC-2998 colon
KM12 colon = tested on: KM12 colon

Row | Compound | growth (BT-549 breast) | growth (MDA-MB-435 melanoma) | growth (SW-620 colon) | growth (MCF7 breast) | growth (HCT-116 colon) | growth (HCC-2998 colon) | growth (KM12 colon)
1 | CN(C)C1=NCCN1 | 97.5% | 110% | 106% | 97.2% | 98.7% | 101% | 100%
2 | O=C(O)CCNC1CCCCC1 | 99.6% | 117% | 101% | 87.5% | 92.6% | 86.4% | 99.7%
3 | CN(C)CCCn1c2c(c3cc(-c4cccc(S(N)(=O)=O)c4)ccc3c1=O)C(=O)c1ccccc1-2 | 76.1% | 80.3% | 36.8% | 27.7% | -82.6% (active) | 77.2% | 65.5%
4 | O=c1[nH]nc(-c2ccc(Br)cc2)c2sc(NC(=S)Nc3ccc(Cl)cc3)nc12 | 92.6% | 104% | 96.7% | 79.7% | 96.8% | 97.6% | 99.3%
5 | NC[C@@H]1CCN(c2cc3c(cc2F)c(=O)n(N)c(=O)n3Cc2ccc(-c3ccccc3)cc2)C1 | 69.3% | 76.6% | 84.2% | 79.4% | 65.3% | 96% | 96.9%
6 | O=C1c2ccccc2C(=O)c2c1oc1c2c(=O)[nH]c2ccc(Cl)cc21 | 38% | 10.2% | -53% (active) | 0.704% (active) | -12.2% (active) | 65.1% | 0.119% (active)
7 | COc1ccc2nc(-c3ccc(Cl)cc3)cc(-c3nnc(SC/C(=N/O)c4ccccc4)o3)c2c1 | 46.8% | 47% | 26.5% | 19.9% | 3.9% (active) | 84% | 58.1%
8 | CCOC(=O)NCCc1nc2c([nH]1)c(=O)n(C)c(=O)n2C | 97.6% | 101% | 103% | 95.4% | 92.7% | 99.7% | 101%
9 | O=C(N/N=C/C[C@@H]1[C@@H](/C=C/[C@@H](O)COc2cccc(Cl)c2)[C@H](O)C[C@@H]1O)c1ccncc1 | 95.3% | 99.8% | 94.2% | 99.1% | 92.7% | 104% | 105%
10 | O=C1[C@@H](OS(=O)(=O)CC(F)(F)F)[C@H](c2ccc(F)cn2)N1c1cc2c3ccccc3ccc2c2ccccc12 | 66.2% | 30.5% | 47.6% | 64% | 79.3% | 105% | 87%
11 | O=c1[nH]c(-c2cccc(F)c2)cc2cc(F)ccc12 | 66.5% | -25.5% (active) | 26.9% | 13.6% | 25.4% | 44.6% | 23.6%
12 | CC(=O)Oc1ccc(O)cc1 | 92.7% | 106% | 115% | 88% | 95.3% | 123% | 103%
13 | O=C1CC(c2ccc(O)c(O)c2)Oc2cc(O)c([C@@H]3O[C@H](CO)[C@@H](O)[C@H](O)[C@H]3O)c(O)c21 (stereo partly drawn) | 102% | 105% | 98.4% | 108% | 93.9% | 108% | 109%
14 | NC(=O)c1ccc(C2C3=C(CCCC3=O)OC3=C2C(=O)c2ccccc2C3=O)cc1 (stereo not drawn) | 81.4% | -87.4% (active) | 12% | -28.8% (active) | 1.17% (active) | 77.7% | 44.1%
15 | O=C(O)c1ccc(-n2cc(/C=N/Nc3ccc(Cl)cc3Cl)c(-c3ccccc3)n2)cc1 | 79.3% | 95.5% | 96.3% | 69.8% | 76.8% | 101% | 83.4%
16 | COc1ccc(C(=O)c2cc(F)c(F)c(OC)c2F)cc1OC(=O)CCl | 36.3% | -27.7% (active) | 20.6% | 19.2% | 20.5% | 79.5% | 31.1%
17 | COc1cc([C@H](C)c2ccc3ccccc3c2)cc(OC)c1OC | 39.1% | 0.308% (active) | 28.5% | 14.8% | 6.72% (active) | 26.5% | 19.6%

Row | Compound | growth (BT-549 breast) | growth (MDA-MB-435 melanoma) | growth (SW-620 colon) | growth (MCF7 breast) | growth (HCT-116 colon) | growth (HCC-2998 colon) | growth (KM12 colon)
18 | Sc1cccc2cccnc12 | 48.4% | 44.9% | 38.7% | 26.8% | 11.5% | 40% | 25.4%
19 | Cc1nn(-c2ccc(-c3ccc(OC(F)(F)F)cc3)cc2)c2nc(-c3ccccc3)nc(N)c12 | 98.1% | 102% | 81.3% | 94.3% | 96.7% | 96.8% | 100%
20 | C/C(=N/Nc1nc2ccccc2n1C)c1ccccn1 | 13.5% | 32.5% | 23.6% | 3.47% (active) | 2.75% (active) | 39.3% | 19.7%
21 | COc1ccc(NC(=O)Nc2ccc(Nc3nc(C)cc(Nc4ccc(C)cc4)n3)cc2)cc1 | 3.93% (active) | -97.5% (active) | -62% (active) | -63.8% (active) | -91.6% (active) | -74.6% (active) | -88.1% (active)
22 | C=C1C(=O)O[C@H]2[C@H]1CC/C(COC(=O)NCC(=O)Nc1ccc(OC)c(C(N)=O)c1O)=C\CC[C@@]1(C)O[C@@H]21 | 47.4% | 56.3% | 10.6% | 18.6% | 36% | 102% | 92.8%
23 | C#C[C@@]1(O)[C@@H](CO)O[C@@H](n2cc(Cl)c3c(N)ccnc32)[C@@H]1O | 89.9% | 75.6% | 54.8% | 36.7% | 4.67% (active) | 85.4% | 69.9%
24 | C#Cc1ccccc1NC(=O)c1sc2nc3c(cc2c1N)CCCCCC3 | 37.3% | 74.5% | 27.6% | 58.4% | 75.5% | 104% | 42.7%
25 | COc1cc(C2=NN(C(C)=O)C(c3cccc(Nc4ccnc5cc(C(F)(F)F)ccc45)c3)C2)cc(OC)c1OC (stereo not drawn) | 46.2% | 56.6% | 66.1% | 37.9% | 48.4% | 72.2% | 64.8%
26 | COc1ccc2nc(-c3ccc(OC)c(OC)c3)cc(-c3nnc(SCC(=O)Nc4ccc(C(C)=O)cc4)o3)c2c1 | 102% | 103% | 103% | 94.9% | 89.7% | 111% | 102%
27 | CCOC(=O)c1c(C)nc2c(c1N)/C(=C/c1ccccn1)C(=O)N2Cc1ccccc1 | 15.9% | 11.2% | 1.97% (active) | 2.76% (active) | -21.8% (active) | 11.2% | 12.2%
28 | CC(=O)OC[C@]12CC[C@@H](c3cn(Cc4ccc(Cn5cc([C@@H]6CC[C@]7(COC(C)=O)CC[C@]8(C)[C@H](CC[C@@H]9[C@@]%10(C)CC[C@H](OC(C)=O)C(C)(C)[C@@H]%10CC[C@]98C)[C@@H]67)nn5)cc4)nn3)[C@@H]1[C@H]1CC[C@@H]3[C@@]4(C)CC[C@H](OC(C)=O)C(C)(C)[C@@H]4CC[C@@]3(C)[C@]1(C)CC2 | 91.4% | 105% | 106% | 92.1% | 109% | 104% | 106%
29 | C#CC[C@@H]1C[C@]2(C)[C@H]3CC[C@@H]4[C@H]5[C@H](C(=C)C)CC[C@]5(C(=O)O)CC[C@@]4(C)[C@]3(C)CC[C@H]2C(C)(C)[C@H]1O | 29% | 68.5% | 33.1% | 34.7% | 9.2% (active) | 64.7% | 24.8%
30 | NC(=N\N=C\c1ccccc1O)/C(N)=N/N=C/c1ccccc1O | 72% | 72.2% | 71.5% | 69.4% | 81.3% | 99.1% | 55.8%
31 | c1ccc2c3c([nH]c2c1)C(c1ccc(C2NCCc4c2[nH]c2ccccc42)cc1)NCC3 (stereo not drawn) | 86.9% | -91.6% (active) | -80% (active) | -81.2% (active) | -91.7% (active) | -64.8% (active) | -62% (active)
32 | COc1ccc2[nH]c3nc4cnccc4cc3c2c1 | 104% | 109% | 104% | 82% | 97.9% | 117% | 93.2%
33 | Cc1nccc2c3ccc(OCc4cn(-c5ccc(Cl)cc5)nn4)cc3n(CC(C)C)c12 | 28.3% | 30.6% | 24.4% | 13% | 10.8% | 31.2% | 19.3%
34 | Cc1nc2sc(C(=O)Nc3ccccc3)c(N)c2cc1C(C)O (stereo not drawn) | 74.3% | -41.1% (active) | 26.4% | 16.7% | 30.2% | 46.8% | 26.1%
